The full ranking holds about 39,000 sequences; the median of “fluorescence intensity (a.u.)” is about 4,300, and the highest 2% start at about 39,000. What follows is part of a selection rich in the highest values, with near analogues and random picks from the rest.
Biological target: T1, OsSMF1 (Oryza sativa, UniProt Q6ZLB0 1-436)
T1 sequence: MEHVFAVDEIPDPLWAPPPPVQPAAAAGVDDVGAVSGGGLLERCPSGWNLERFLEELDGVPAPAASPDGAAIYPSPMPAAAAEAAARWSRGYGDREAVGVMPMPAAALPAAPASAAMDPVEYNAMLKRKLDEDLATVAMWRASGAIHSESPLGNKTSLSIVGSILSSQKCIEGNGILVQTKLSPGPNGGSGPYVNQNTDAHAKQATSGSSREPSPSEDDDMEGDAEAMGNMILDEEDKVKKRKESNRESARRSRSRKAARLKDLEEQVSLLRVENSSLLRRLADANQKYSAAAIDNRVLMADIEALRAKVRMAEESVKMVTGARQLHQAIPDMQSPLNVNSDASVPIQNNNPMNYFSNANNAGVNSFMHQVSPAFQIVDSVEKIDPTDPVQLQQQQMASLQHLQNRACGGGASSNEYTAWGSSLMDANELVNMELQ
Assay: protein-binding microarray (RPBM); PBS, 2% BSA, 51.3 ng/ul salmon testes DNA, 50 uM zinc acetate, 200 nM TF, 25 C, 1 h; high values mean tight binding
Conditions: protein: recombinant; tags: N-terminal polyhistidine and DsRed monomer fusion (pET32a); chain copies: 2; label: CyDye5-dUTP incorporated in the synthesized complementary strand; 3' TTTTT single-stranded linker to array surface; dsDNA, one strand shown
In short: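 Binding signal is defined as the fluorescence intensity of each feature in arbitrary units, read on an Axon 4000B scanner. Transcription factors with N-terminal polyhistidine and DsRed fusions came from E. coli BL21-CodonPlus and were purified on Ni–NTA. They were incubated at 200 nM for 1 h at 25 °C on a custom Agilent array that had been made double-stranded with Cy5-dUTP, with 50 µM zinc acetate present, and the array was washed.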

Row | Sequence | binding signal
1 | CAAATGCAGAAAAGATAATCTCCTTTCTCTCTCTATTAAACGGAGTCACCTAGTGCAG | 31100 fluorescence intensity (a.u.)
2 | GGCAACCGCCCTTAAGGTGTGAGACAGCACGACAACGCCCCGGAGTCACCTAGTGCAG | 3690 fluorescence intensity (a.u.)
3 | GAGAAGAAGGCCACCTCACCACTAAAGGAGGAGGAGGAGGCGGAGTCACCTAGTGCAG | 43500 fluorescence intensity (a.u.)
4 | CCCAGCACCCTACTACACCAACATACTCCTACGTGGAGCACGGAGTCACCTAGTGCAG | 6040 fluorescence intensity (a.u.)
5 | ACAGGAGCACCATCAACAGCTGACAACTTGGCATTGGTATCGGAGTCACCTAGTGCAG | 3680 fluorescence intensity (a.u.)
6 | CACAACTACGTAGACGGGCGTTTGCGGCCGAAAATTTGACCGGAGTCACCTAGTGCAG | 3730 fluorescence intensity (a.u.)
7 | TTTATCAAATATTTTGTTCCAAAGCTTACATAAGCATATGCGGAGTCACCTAGTGCAG | 3320 fluorescence intensity (a.u.)
8 | TCATTAACATCAATATGAATGTGAGAAATGCTAGAATGACCGGAGTCACCTAGTGCAG | 3240 fluorescence intensity (a.u.)
9 | GTGGAATATTTCTGATCATGGTTTGGGAATAAACGTTCTGCGGAGTCACCTAGTGCAG | 3310 fluorescence intensity (a.u.)
10 | ACGCGCTCGCCTCGCGTCATCGGATCAAATGGTGGAGGCGCGGAGTCACCTAGTGCAG | 3970 fluorescence intensity (a.u.)
11 | ATGAACTAAACGCACCCTTGTAAGTCTGACACACTGTGGACGGAGTCACCTAGTGCAG | 3720 fluorescence intensity (a.u.)
12 | CATCACACCCACTTGTCCGCACACAAGAAGAGACCAGCTACGGAGTCACCTAGTGCAG | 50600 fluorescence intensity (a.u.)
13 | GGAGAGGGAGCGGGAGAGGGAGGATTGGAGGATGTGGGGACGGAGTCACCTAGTGCAG | 15400 fluorescence intensity (a.u.)
14 | ACTGGCCGTGACGCATTTCAACCTCTTGATCTGAACTGCCCGGAGTCACCTAGTGCAG | 3620 fluorescence intensity (a.u.)
15 | CCCAATCCGAACGGGACAGCTGCCCACGTGCGACCCATGTCGGAGTCACCTAGTGCAG | 4920 fluorescence intensity (a.u.)
16 | TTGTACCAGCTAACTCATCACCACGCAGGCCAGAGTAGTACGGAGTCACCTAGTGCAG | 45900 fluorescence intensity (a.u.)
17 | GCAACGGAAGAGATGAGGAGATGACTCGGATGAGCGGAAGCGGAGTCACCTAGTGCAG | 3180 fluorescence intensity (a.u.)
18 | AGATGGCGGCGGCGGCGCAGATCCGGCCTCCACGCGCGCACGGAGTCACCTAGTGCAG | 3940 fluorescence intensity (a.u.)
19 | AAAAGCAAAAGCAAAAGAAACACGTCCTTATTCCTCTCTCCGGAGTCACCTAGTGCAG | 3910 fluorescence intensity (a.u.)
20 | GAGCCGCTGATCCGCTGCACGGCGGCGCGGAGCGCGTCGACGGAGTCACCTAGTGCAG | 39100 fluorescence intensity (a.u.)
21 | TCACCAATCACCTGCCCTCACACCAACACGCCACGCGAACCGGAGTCACCTAGTGCAG | 3750 fluorescence intensity (a.u.)

Row | Sequence | binding signal
22 | ATAGGGTGAGAAAGCACCTCGTTTTCCACGCGCACGCTTCCGGAGTCACCTAGTGCAG | 3330 fluorescence intensity (a.u.)
23 | TCTAAGACTGAACTTTCCTGTATACATATATTTTGAAAAGCGGAGTCACCTAGTGCAG | 24600 fluorescence intensity (a.u.)
24 | ACGCCTCATCTCCAGTCCACGGCTCAACGTCCACGCACACCGGAGTCACCTAGTGCAG | 3490 fluorescence intensity (a.u.)
25 | ATAAAGAAGGGAGGCAGCGGGCGAGCTGTAAAGGAGTACACGGAGTCACCTAGTGCAG | 32300 fluorescence intensity (a.u.)
26 | ACATCATCGGCTACGTCAGGTCCAGCGCCGCCGCCAAGGCCGGAGTCACCTAGTGCAG | 6640 fluorescence intensity (a.u.)
27 | ATTCGTTATACTAGGTGACATCTCATCTAATATTTGTTTACGGAGTCACCTAGTGCAG | 4270 fluorescence intensity (a.u.)
28 | ATATAGATCATCATCAAGACTACGTATTATTCACTATTCACGGAGTCACCTAGTGCAG | 3160 fluorescence intensity (a.u.)
29 | CAAACCACAGTGTTCCACGTCATCATCAATTGACAGCCGTCGGAGTCACCTAGTGCAG | 37800 fluorescence intensity (a.u.)
30 | CATCGCCGCGCGTGCACCAGAGGACCAGACCGACCGGCGTCGGAGTCACCTAGTGCAG | 50200 fluorescence intensity (a.u.)
31 | CCTCCTGTCAGACTGTCGTCAGTGTCACACTGTCACTGTCCGGAGTCACCTAGTGCAG | 6520 fluorescence intensity (a.u.)
32 | CATAATTAGCGGTTGATTACTGTAGCATCACTGTAACAAACGGAGTCACCTAGTGCAG | 3730 fluorescence intensity (a.u.)
33 | GCAATCCCACGTTATCCATCACCCCACCGGGGAAGCCCAACGGAGTCACCTAGTGCAG | 3310 fluorescence intensity (a.u.)
34 | GGTGGGGACCACCAGGACGGACGTGTAGGGCCTCCTGAAGCGGAGTCACCTAGTGCAG | 4270 fluorescence intensity (a.u.)
35 | GAATCAGTAAATAAAGCGCTAGGTTTAATGATGTCATGGACGGAGTCACCTAGTGCAG | 6840 fluorescence intensity (a.u.)
36 | GAGTTACCACGAGATGACACGTAGGATAAAGAGCTTTGAACGGAGTCACCTAGTGCAG | 8600 fluorescence intensity (a.u.)
37 | CTGTGCCGCTCGCTCGTTCGCTCTGTGACTGTACGTACATCGGAGTCACCTAGTGCAG | 4590 fluorescence intensity (a.u.)
38 | ACGACATGCGTGCAAATGCATTGTAAATTTGTAATACGGCCGGAGTCACCTAGTGCAG | 22300 fluorescence intensity (a.u.)
39 | CAGATATTATATTACGTAACATCTTCGTCAAGCTTACAATCGGAGTCACCTAGTGCAG | 3850 fluorescence intensity (a.u.)
40 | ATGGTGGTTGTGTCTTATATTTTGGAATGGAGGGACTTATCGGAGTCACCTAGTGCAG | 21300 fluorescence intensity (a.u.)
41 | TCTGACGGGCGATGACGACGACGACGGTGCAAAAGCCTGACGGAGTCACCTAGTGCAG | 3310 fluorescence intensity (a.u.)
42 | GTCTAGCTAGTGCAATTAGAGTAACCTATATATCACACAACGGAGTCACCTAGTGCAG | 52200 fluorescence intensity (a.u.)

Reference: publication PMC7819943, “Rice protein-binding microarrays: a tool to detect cis-acting elements near promoter regions in rice”
